Read-out in experiment [1]: Monocyte Chemoattractant Protein-1 (MCP1), CCL2 (gene 6347)
As to the kind of experiment: BSK_SAg_MCP1: BioMAP Diversity Plus: SAg Assay for Monocyte Chemoattractant Protein-1 (MCP1) Biomarker Activity (AID 2283090). As to conditions: primary human HUVEC with PBMC; actives raise or lower the signal. In outline: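 MCP-1 levels in the endothelial–PBMC SAg co-culture were quantified by ELISA at 24 h post-dosing; both increases and decreases versus DMSO scored. Cytotoxicity monitored by SRB total protein in parallel cultures.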

Read-out in experiment [2]: E-selectin (Homo sapiens) (UniProt P16581)
Briefly: BSK_SAg_Eselectin: BioMAP Diversity Plus: SAg Assay for Eselectin Biomarker Activity (AID 2283091). The conditions noted are these: primary human HUVEC with PBMC; actives raise or lower the signal. In outline:
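Co-culture: HUVEC + PBMC. Dose compound; 24 h. ELISA for E-selectin. Bidirectional fit vs DMSO.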

Read-out in experiment [3]: Monokine induced gamma interferon (MIG), CXCL9 (gene 4283)
As to the kind of experiment: BSK_SAg_MIG: BioMAP Diversity Plus: SAg Assay for Monokine induced gamma interferon (MIG) Biomarker Activity (AID 2283092). As to conditions: primary human HUVEC with PBMC; actives raise or lower the signal. The essentials: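 Measures CXCL9 protein by ELISA in a human vascular primary-cell co-culture (umbilical vein endothelium with PBMC) 24 h after chemical addition. Activity is scored up or down from the DMSO control.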

A short description of experiment [4]: BSK_SAg_PBMCCytotoxicity: PBMC Cytotoxicity Assessment in the BioMAP Diversity Plus: SAg Assay (AID 2283093).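 Further: PBMC viability measured as Alamar Blue reduction fluorescence at 546/580 nm; fitted both ways against DMSO so a hit may be loss or gain of signal.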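 On AC50: PBMC superantigen activated with SEB plus TSST-1 one hour after compound addition.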 The conditions noted are these: primary human HUVEC with PBMC. In outline:
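HUVEC/PBMC co-culture; PBMC exposed to chemical 1 h before SEB and TSST-1 activation (20 ng/mL each), incubated 90 h, then Alamar Blue 6 h, fluorescence 546/580 nm. Bidirectional fit versus DMSO baseline.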

Read-out in experiment [5]: Interleukin-8 (IL8), CXCL8 (gene 3576)
Briefly: BSK_SAg_IL8: BioMAP Diversity Plus: SAg Assay for Interleukin-8 (IL8) Biomarker Activity (AID 2283094). The conditions noted are these: primary human HUVEC with PBMC; actives raise or lower the signal. The essentials:
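Human umbilical vein endothelial cells co-cultured with PBMC, stimulated with superantigen; IL-8 measured by ELISA 24 h after chemical dosing. Bidirectional fitting versus DMSO; SRB staining in parallel cultures tracks cytotoxicity.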

Experiment [6] in a line: BSK_SAg_Proliferation: Cell Proliferation Assessment in the BioMAP Diversity Plus: SAg Assay (AID 2283095). As to conditions: primary human HUVEC with PBMC. In outline: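 Human umbilical vein endothelial cells co-cultured with PBMC; sulforhodamine B total-protein staining (0.1% SRB after 10% TCA fixation, absorbance 560 nm) at 96 h in sub-confluent culture. Fitted bidirectionally against DMSO.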

Experiment [7] is described as follows: BSK_SAg_SRB: Viability Assessment in the BioMAP Diversity Plus: SAg Assay (AID 2283096).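 Further: cells read one day after compound addition; hits may be either gain or loss of signal compared with DMSO.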 The conditions noted are these: primary human HUVEC with PBMC. In outline:
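Human umbilical vein endothelial cells co-cultured with PBMC, read 24 h after compound dosing. Total protein measured by sulforhodamine B staining (0.1% SRB after 10% TCA fixation, absorbance 560 nm); bidirectional fit versus DMSO baseline.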

For experiment [8], the target named is human Matrix Metalloproteinase-9 (MMP9), MMP9 (gene 4318) (UniProt P14780). Briefly: NVS_ENZ_hMMP9: NovaScreen (NVS) Enzymatic Assay for human Matrix Metalloproteinase-9 (MMP9) (AID 2283190; active means hit-call score of the fitted dose curve at least 0.9, where 1 is the maximum;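 further: cell-free recombinant MMP9 protease activity read by fluorescent substrate signal; active means inhibition seen as loss of fluorescence signal versus DMSO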). In outline:
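Inhibition was scored as loss of fluorescence signal against DMSO controls. The recombinant protease was exposed to chemicals for 1 hour before reading; initial testing used 25 uM in duplicate.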

For experiment [9], the target named is guinea pig Leukotriene D4 Receptor (LTD4), CYSLTR1 (gene 100135514) (UniProt Q2NNR5). As to the kind of experiment: NVS_GPCR_gLTD4: NovaScreen (NVS) G Protein-Coupled Receptor Assay for guinea pig Leukotriene D4 Receptor (LTD4) (AID 2283248; active means hit-call score of the fitted dose curve at least 0.9, where 1 is the maximum). The essentials: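 Radioligand displacement on guinea pig lung membranes, 1 h incubation, filtration and scintillation counting; DMSO as negative control. Duplicate 25 uM primary screen, then singleton concentration-response up to 50 uM.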
guinea pig Leukotriene D4 Receptor (LTD4), CYSLTR1 (gene 100135514), sequence (Q2NNR5 whole entry, looked up): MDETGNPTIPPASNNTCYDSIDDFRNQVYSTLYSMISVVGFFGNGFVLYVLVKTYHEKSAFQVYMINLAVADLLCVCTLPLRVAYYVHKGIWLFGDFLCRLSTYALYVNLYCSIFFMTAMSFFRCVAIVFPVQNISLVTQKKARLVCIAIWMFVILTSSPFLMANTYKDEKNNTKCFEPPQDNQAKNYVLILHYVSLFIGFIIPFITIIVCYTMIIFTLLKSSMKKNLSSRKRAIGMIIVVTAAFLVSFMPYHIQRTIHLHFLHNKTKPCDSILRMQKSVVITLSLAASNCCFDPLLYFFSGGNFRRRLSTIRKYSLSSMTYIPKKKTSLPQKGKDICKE

For experiment [10], the target named is human CYP2D6, CYP2D6 (gene 1565) (UniProt P10635). As to the kind of experiment: NVS_ADME_hCYP2D6: NovaScreen (NVS) CYP450-related Enzyme Activity (ADME) Assay for human CYP2D6 (AID 2283107; active means hit-call score of the fitted dose curve at least 0.9, where 1 is the maximum). In outline:
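Insect-cell recombinant enzyme + fluorogenic substrate, cell-free; 1 h incubation; fluorescence intensity readout. Acetonitrile = neg. ctrl/baseline. Single-point 10 uM, duplicate; follow-up concentration series.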

Experiment [11] deals with Cytochrome P450 2C19 (Homo sapiens) (UniProt P33261). Briefly: NVS_ADME_hCYP2C19: NovaScreen (NVS) CYP450-related Enzyme Activity (ADME) Assay for human CYP2C19 (AID 2283113; active means hit-call score of the fitted dose curve at least 0.9, where 1 is the maximum;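 further: potency for inhibition seen as loss of fluorescent signal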). The essentials: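 Fluorescence intensity was measured 1 hour after chemicals were added to insect-cell-derived recombinant CYP2C19 with fluorogenic substrate. Decreased signal versus acetonitrile control was taken as reduced enzyme activity; initial testing used 10 uM in duplicate.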

Experiment [12] deals with human Beta-secretase (BACE), BACE1 (gene 23621) (UniProt P56817). Briefly: NVS_ENZ_hBACE: NovaScreen (NVS) Enzymatic Assay for human Beta-secretase (BACE) (AID 2283140; active means hit-call score of the fitted dose curve at least 0.9, where 1 is the maximum;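 further: hits are inhibitors that reduce fluorescent substrate signal versus DMSO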). In outline: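 Cell-free assay of recombinant Sf9-expressed human BACE with fluorescent substrate, read by fluorescence intensity after 1 h. Primary screen in duplicate at 25 uM; actives then run in concentration series; loss of signal relative to DMSO.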

In experiment [13] the target is human Dual Specificity Protein Phosphatase 3 (DUSP3), DUSP3 (gene 1845) (UniProt P51452). As to the kind of experiment: NVS_ENZ_hDUSP3: NovaScreen (NVS) Enzymatic Assay for human Dual Specificity Protein Phosphatase 3 (DUSP3) (AID 2283152; active means hit-call score of the fitted dose curve at least 0.9, where 1 is the maximum). In outline: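 Cell-free assay with recombinant human DUSP3 and fluorogenic substrate, read by fluorescence intensity. Primary screen ran duplicate at 25 uM; actives followed up in concentration series; loss of signal versus DMSO scored.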
human Dual Specificity Protein Phosphatase 3 (DUSP3), DUSP3 (gene 1845), sequence (P51452 whole entry, looked up): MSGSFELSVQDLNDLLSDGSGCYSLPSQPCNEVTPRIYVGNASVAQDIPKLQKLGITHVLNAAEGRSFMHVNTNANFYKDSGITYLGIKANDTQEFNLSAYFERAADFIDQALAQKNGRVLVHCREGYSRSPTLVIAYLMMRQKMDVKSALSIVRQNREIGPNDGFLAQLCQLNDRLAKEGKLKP

In experiment [14] the target is human Ephrin type-A Receptor 1 (EphA1), EPHA1 (gene 2041) (UniProt P21709). Briefly: NVS_ENZ_hEphA1: NovaScreen (NVS) Enzymatic Assay for human Ephrin type-A Receptor 1 (EphA1) (AID 2283158; active means hit-call score of the fitted dose curve at least 0.9, where 1 is the maximum;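 further: activity is signal loss versus DMSO meaning EphA1 kinase inhibition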). In outline:
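Chemicals first tested in duplicate at 25 uM against recombinant EphA1 with a fluorescent substrate; those passing threshold went to singleton dose-response topping at 50 uM. Activity read 1 h later as mobility-shift fluorescence, loss of signal relative to DMSO.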

Experiment [15] deals with human Phosphoinositide 3-kinase alpha (PI3Ka), PIK3CA (gene 5290) (UniProt P42336). As to the kind of experiment: NVS_ENZ_hPI3Ka: NovaScreen (NVS) Enzymatic Assay for human Phosphoinositide 3-kinase alpha (PI3Ka) (AID 2283196; active means hit-call score of the fitted dose curve at least 0.9, where 1 is the maximum). The essentials:
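Chemicals were first screened at 25 uM in duplicate, then hits were run as concentration series up to 50 uM. Enzyme activity was measured by fluorescence after mobility-shift separation, with loss of signal relative to DMSO taken as activity.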

In experiment [16] the target is human Vascular Endothelial Growth Factor Receptor 1 (VEGFR1), FLT1 (gene 2321) (UniProt P17948). Briefly: NVS_ENZ_hVEGFR1: NovaScreen (NVS) Enzymatic Assay for human Vascular Endothelial Growth Factor Receptor 1 (VEGFR1) (AID 2283226; active means hit-call score of the fitted dose curve at least 0.9, where 1 is the maximum). The essentials:
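Cell-free assay of recombinant human VEGFR1 kinase with substrate, measured 1 h after dosing; fluorescence with electrophoretic mobility-shift separation of substrate and product, referenced to DMSO; primary screen at 25 uM in duplicate, actives then run in concentration series.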

Records with an inconclusive call do not appear. The source made the active and inactive calls. How the source made its calls, unless noted: active means hit-call score of the fitted dose curve at least 0.9, where 1 is the maximum; inactive means score below 0.9.

E-selectin (Homo sapiens), sequence (P16581 whole entry, looked up): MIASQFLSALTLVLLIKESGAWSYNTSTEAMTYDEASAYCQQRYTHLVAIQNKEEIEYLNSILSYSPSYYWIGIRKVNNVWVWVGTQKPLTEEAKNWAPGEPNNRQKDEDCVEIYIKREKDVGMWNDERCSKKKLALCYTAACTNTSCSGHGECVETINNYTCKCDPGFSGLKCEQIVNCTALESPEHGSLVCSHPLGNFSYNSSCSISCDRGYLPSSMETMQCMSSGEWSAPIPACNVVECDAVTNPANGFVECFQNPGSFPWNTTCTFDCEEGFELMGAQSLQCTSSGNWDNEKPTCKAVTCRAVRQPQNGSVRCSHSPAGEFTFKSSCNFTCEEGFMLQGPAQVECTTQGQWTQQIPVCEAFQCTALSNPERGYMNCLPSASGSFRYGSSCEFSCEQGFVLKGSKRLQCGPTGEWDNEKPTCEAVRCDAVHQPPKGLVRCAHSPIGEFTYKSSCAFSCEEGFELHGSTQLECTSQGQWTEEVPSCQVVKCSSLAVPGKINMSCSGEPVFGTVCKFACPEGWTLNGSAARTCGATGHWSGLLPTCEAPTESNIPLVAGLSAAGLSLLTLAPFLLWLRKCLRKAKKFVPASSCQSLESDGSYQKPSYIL
human Matrix Metalloproteinase-9 (MMP9), MMP9 (gene 4318), sequence (P14780 whole entry, looked up): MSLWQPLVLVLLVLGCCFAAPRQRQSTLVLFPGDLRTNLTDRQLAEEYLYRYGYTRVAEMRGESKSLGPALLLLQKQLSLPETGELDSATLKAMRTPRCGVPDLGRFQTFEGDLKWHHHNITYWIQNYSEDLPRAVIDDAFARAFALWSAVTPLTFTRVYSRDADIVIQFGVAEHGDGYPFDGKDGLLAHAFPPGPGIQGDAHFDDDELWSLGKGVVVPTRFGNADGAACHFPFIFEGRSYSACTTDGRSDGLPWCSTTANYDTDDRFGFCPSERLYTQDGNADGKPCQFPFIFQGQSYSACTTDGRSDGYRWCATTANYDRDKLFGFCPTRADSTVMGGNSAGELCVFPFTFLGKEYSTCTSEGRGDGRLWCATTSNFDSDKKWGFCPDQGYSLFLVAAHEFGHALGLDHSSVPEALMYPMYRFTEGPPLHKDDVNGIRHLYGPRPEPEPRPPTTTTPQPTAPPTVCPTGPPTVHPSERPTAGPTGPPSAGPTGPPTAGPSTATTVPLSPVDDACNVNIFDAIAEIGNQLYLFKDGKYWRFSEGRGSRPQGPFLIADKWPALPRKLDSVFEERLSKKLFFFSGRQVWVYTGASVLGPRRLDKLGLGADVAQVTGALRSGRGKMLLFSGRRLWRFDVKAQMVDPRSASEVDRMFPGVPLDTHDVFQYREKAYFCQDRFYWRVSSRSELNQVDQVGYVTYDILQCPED
human Vascular Endothelial Growth Factor Receptor 1 (VEGFR1), FLT1 (gene 2321), sequence (P17948 whole entry, looked up): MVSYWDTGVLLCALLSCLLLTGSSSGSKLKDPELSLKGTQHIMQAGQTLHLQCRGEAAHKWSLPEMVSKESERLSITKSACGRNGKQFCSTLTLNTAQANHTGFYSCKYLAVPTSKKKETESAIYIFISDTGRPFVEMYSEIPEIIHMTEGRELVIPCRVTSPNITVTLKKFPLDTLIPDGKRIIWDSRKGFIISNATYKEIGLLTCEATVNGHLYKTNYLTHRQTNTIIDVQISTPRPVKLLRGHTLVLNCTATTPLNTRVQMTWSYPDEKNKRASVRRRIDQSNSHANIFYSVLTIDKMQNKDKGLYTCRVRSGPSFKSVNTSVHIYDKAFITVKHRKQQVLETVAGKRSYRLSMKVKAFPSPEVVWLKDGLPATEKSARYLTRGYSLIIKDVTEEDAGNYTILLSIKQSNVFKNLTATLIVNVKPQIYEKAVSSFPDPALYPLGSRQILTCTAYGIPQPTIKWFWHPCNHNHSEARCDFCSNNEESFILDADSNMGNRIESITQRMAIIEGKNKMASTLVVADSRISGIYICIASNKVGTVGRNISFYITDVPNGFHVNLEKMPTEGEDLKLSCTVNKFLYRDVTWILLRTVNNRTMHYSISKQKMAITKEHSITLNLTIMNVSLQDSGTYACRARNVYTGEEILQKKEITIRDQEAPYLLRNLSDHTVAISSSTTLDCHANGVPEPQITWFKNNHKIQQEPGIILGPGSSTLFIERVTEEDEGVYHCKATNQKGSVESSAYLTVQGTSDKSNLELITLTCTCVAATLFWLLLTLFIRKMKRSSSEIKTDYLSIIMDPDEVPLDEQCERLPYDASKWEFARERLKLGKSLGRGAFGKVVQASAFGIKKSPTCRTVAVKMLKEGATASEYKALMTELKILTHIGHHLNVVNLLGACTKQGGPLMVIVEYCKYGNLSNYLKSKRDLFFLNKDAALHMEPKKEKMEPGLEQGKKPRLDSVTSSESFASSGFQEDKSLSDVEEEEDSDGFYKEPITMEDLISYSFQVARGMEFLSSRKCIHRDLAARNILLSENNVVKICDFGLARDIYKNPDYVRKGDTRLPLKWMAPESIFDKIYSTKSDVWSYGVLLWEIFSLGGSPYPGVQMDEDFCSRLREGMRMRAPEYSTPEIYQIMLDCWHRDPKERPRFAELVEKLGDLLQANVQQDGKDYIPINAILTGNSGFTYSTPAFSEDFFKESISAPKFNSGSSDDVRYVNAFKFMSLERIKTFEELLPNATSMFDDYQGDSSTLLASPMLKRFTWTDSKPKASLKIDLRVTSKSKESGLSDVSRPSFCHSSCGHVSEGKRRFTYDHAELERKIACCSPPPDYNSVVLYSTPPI
human Phosphoinositide 3-kinase alpha (PI3Ka), PIK3CA (gene 5290), sequence (P42336 whole entry, looked up): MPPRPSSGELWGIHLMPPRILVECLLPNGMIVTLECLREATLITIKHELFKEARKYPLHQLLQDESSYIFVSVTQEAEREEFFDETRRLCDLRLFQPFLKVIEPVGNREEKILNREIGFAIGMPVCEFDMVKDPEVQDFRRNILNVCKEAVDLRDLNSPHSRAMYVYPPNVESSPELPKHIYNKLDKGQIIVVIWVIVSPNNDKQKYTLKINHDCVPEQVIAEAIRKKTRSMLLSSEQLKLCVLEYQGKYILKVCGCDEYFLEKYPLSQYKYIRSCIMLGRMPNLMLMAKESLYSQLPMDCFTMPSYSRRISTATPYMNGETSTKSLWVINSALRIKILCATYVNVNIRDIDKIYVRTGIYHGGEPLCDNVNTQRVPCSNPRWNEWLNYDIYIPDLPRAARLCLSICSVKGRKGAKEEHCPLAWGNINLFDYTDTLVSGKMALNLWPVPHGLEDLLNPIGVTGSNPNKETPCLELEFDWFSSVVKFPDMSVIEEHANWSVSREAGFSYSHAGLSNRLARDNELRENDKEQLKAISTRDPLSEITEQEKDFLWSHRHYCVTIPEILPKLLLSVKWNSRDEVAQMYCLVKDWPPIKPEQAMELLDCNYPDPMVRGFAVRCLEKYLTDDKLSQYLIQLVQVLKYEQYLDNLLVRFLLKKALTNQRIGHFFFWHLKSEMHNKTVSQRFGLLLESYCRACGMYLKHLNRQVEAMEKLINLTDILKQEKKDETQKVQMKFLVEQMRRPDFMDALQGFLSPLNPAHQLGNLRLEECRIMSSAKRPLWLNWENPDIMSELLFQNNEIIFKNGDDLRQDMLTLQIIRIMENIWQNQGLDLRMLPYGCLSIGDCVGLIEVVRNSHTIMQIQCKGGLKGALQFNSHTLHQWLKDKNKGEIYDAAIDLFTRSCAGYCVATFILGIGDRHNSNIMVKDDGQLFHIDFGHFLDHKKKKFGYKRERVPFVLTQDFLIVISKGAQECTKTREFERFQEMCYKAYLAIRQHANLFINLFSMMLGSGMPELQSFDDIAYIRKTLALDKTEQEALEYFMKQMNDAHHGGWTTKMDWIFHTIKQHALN
human CYP2D6, CYP2D6 (gene 1565), sequence (P10635 whole entry, looked up): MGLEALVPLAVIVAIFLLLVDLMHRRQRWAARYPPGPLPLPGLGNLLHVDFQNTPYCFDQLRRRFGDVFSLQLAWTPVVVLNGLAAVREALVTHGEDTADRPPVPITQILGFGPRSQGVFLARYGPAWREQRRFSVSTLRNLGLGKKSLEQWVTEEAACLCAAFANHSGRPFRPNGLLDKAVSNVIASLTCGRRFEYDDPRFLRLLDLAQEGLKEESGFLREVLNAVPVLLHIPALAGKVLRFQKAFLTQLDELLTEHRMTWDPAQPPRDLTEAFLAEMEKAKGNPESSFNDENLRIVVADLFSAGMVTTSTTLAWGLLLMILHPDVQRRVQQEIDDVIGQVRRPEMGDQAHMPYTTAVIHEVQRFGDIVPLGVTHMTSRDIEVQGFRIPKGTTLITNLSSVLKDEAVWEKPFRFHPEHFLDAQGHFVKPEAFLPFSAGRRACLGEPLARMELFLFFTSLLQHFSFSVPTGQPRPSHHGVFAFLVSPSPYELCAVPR

For `O=C(CC(=O)C(F)(F)C(F)(F)F)C(F)(F)F`, the outcome in experiment [1], in experiment [2], in experiment [3], in experiment [4], in [5] and in experiment [6] was inactive. Moreover, the result in experiment [7] was inactive.
Regarding `CCCCNc1ccccc1`, the outcome in [1], in experiment [2], in [3], in [4], in experiment [5] and in [6] was inactive. For the same compound, the result in experiment [7] and in [9] was inactive. Moreover, in [8], the half-maximal activity concentration (AC50) is 4.99 µM (active).
With `C=CC(F)(F)C(F)(F)C(F)(F)C(F)(F)C(F)(F)C(F)(F)C(F)(F)C(F)(F)F`, the result in experiment [1], in experiment [2], in experiment [3], in [4], in experiment [5] and in [6] was inactive. In addition, the result in [7] was inactive.
Take `O=S(=O)(O)C(F)(F)C(F)(F)C(F)(F)C(F)(F)C(F)(F)C(F)(F)C(F)(F)F`: the outcome in experiment [1], in experiment [2], in experiment [3], in experiment [4], in experiment [5] and in experiment [6] was inactive. For the same compound, the result in experiment [7] was inactive.
For `OCC(F)(F)C(F)(F)C(F)(F)C(F)(F)C(F)(F)C(F)F`, the result in experiment [1], in experiment [2], in experiment [3], in [4], in [5] and in [6] was inactive. The result in [7] was inactive.
On to `CCCCCCCCCCCCCCCC[N+](C)(C)Cc1ccccc1`, for which the AC50 in experiment [1] was 2.97 µM (active); in [2], 20 µM (active); in experiment [3] it was 2.96 µM (active); in experiment [4] it was 1.17 µM (active); in experiment [5], 10 µM (active); in experiment [6], 0.456 µM (active). The AC50 in experiment [7] is 5.21 µM (active); in experiment [10] it was 0.401 µM (active); in experiment [11], 5 µM (active); in experiment [12], 6.34 µM (active); in [13], 4.22 µM (active). The call in [14], in experiment [8], in experiment [15] and in experiment [16] was inactive.
`O=C(O)C(F)(F)C(F)(F)OC(F)(F)F`: the outcome in experiment [1], in [2], in experiment [3], in [4], in experiment [5] and in experiment [6] was inactive. Moreover, the outcome in experiment [7] was inactive.
As to `O=C(O)C(F)(OC(F)(F)C(F)(OC(F)(F)C(F)(F)C(F)(F)F)C(F)(F)F)C(F)(F)F` (stereo not drawn), the outcome in experiment [1], in experiment [2], in experiment [3], in experiment [4], in [5] and in experiment [6] was inactive. In addition, the result in experiment [7] was inactive.
As to `CCCCC(CC)COP(=O)(O)OCC(CC)CCCC` (stereo not drawn), the result in experiment [1], in experiment [2], in experiment [3], in [4], in experiment [5] and in experiment [6] was inactive. The result in [7] was inactive.

The record behind these values is PubChem BioAssay (EPA / NIEHS).
